In PubChem BioAssay (NCATS):
Inconclusive results are not listed. Entries that show only a call come without a potency. Calls of active or inactive are those of the source. Unless noted, calls follow the shape of the dose curve; as a rule, active = well fitted curve in the direction sought with a large enough effect; inconclusive = small, poorly fitted or top-dose-only effect, or another doubt; inactive = no such curve, though single readings can be large; an effect the other way counts as inactive or inconclusive.

Key:
[1] = biological target: Cytochrome P450 1A2 (Homo sapiens) (UniProt P05177); assay: p450-cyp1a2 (AID 410; calls by dose curve; also: potency is read from the fitted curve at half-maximal effect)
In short: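 Luminescent demethylation readout: Luciferin-ME (100uM, equal to Km) turned over by 20nM CYP1A2 for 60 min at room temperature after NADPH regeneration addition, following 10 min compound preincubation. Normalization used 57 uM furafylline as full inhibition.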

[2] = biological target: Glucocorticoid receptor (Homo sapiens) (UniProt P04150); assay: GR-GFP Redistribution (AID 450;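 active = compounds whose dose series gives a full or clear partial fitted curve of increased nuclear translocation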; also: potency is read from the fitted curve at half-maximal effect); details: U2OS GR-GFP nuclear translocation, laser cytometry, 2 h
[3] = biological target: Glucocorticoid receptor (Homo sapiens) (UniProt P04150); assay: GR-EFC Redistribution (AID 451; calls by dose curve; also: potency is read from the fitted curve at half-maximal effect); details: CHO-K1 GR-EFC translocation, beta-gal luminescence, 2 h
In short: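 CHO-K1 cells expressing nuclear EA and GR-ED fragments of b-gal; compounds titrated up to 46 uM final, 2 h at 37 C. GR nuclear translocation read as complemented b-gal luminescence after 1 h RT detection.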

[4] = biological target: Mitogen-activated protein kinase 10 (Mus musculus) (UniProt Q61831); assay: JNK3 AlphaScreen Assay (AID 530; active = well fitted curve in either direction with a large enough effect, not every such curve was filed as active;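 also: kinase came from lysate of stimulated human HepG2 cells; signal reports phosphorylation of biotinylated GST-cJun 1-79 at Ser73 with 10 µM ATP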)
In short: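 Activity was read by AlphaScreen after JNK3-containing HepG2 lysate (cytokine pre-activated) phosphorylated biotinylated GST-cJun with 10 uM ATP at room temperature. Phospho-Ser73 cJun antibody with Protein-A acceptor beads provided detection.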

[5] = biological target: 3',5'-cyclic-AMP phosphodiesterase 4B (Homo sapiens) (UniProt Q07343); assay: qHTS Assay for Inhibitors of PDE-IV (AID 607; active = well fitted activation curve with a large enough effect in the main read-out, with a control signal flat, not every such curve was filed as active)
Chain of 3',5'-cyclic-AMP phosphodiesterase 4B (Homo sapiens) (Q07343 whole entry, looked up): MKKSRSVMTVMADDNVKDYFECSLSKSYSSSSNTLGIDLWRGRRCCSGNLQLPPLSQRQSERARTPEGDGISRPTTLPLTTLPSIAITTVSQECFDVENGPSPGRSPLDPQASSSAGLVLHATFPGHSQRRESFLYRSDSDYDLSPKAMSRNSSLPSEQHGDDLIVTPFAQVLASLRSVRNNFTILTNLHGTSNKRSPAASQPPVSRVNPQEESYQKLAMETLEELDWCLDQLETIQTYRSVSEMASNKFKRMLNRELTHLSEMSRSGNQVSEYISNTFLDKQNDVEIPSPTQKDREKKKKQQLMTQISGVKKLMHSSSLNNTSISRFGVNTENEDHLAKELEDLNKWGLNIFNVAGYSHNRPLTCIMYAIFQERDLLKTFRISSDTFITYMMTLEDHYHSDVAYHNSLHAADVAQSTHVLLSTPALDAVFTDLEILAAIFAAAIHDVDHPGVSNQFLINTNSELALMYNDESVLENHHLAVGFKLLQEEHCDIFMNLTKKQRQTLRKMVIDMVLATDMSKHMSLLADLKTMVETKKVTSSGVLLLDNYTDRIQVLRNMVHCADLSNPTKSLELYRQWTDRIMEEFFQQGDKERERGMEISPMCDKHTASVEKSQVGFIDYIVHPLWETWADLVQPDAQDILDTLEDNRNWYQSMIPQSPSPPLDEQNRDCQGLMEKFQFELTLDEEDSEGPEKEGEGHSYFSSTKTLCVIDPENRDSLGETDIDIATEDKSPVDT
In short: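 The readout is membrane depolarisation from a cAMP-sensing CNG channel, detected with a potential dye at ex 535/em 590. Cells were HEK293-derived (endogenous PDE-IV) at 1000 cells/well, titrated up to 22.9 uM final.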

[6] = qHTS Assay for Lipid Storage Modulators (AID 1519; calls by dose curve); details: Drosophila S3 cells, BODIPY lipid droplet/cell ratio, laser cytometry, cells loaded with oleic acid; for activity change, negative = inhibition: at 57.5 µM (top of the series)
In short: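 Cells seeded at 5,000 per well were treated with compounds over a concentration series and loaded with oleic acid (400 uM, as added). Lipid droplet fluorescence (488 nm excitation, 500-530 nm channel) was read by laser-scanning cytometry and normalized to 20 uM Triacsin C.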

[7] = biological target: Ubiquitin carboxyl-terminal hydrolase 1 (Homo sapiens) (UniProt O94782); assay: Inhibitors of USP1/UAF1: Pilot qHTS (AID 504865); also: nearly all actives have a fitted effect of over 35% in size; also: potency is read from the fitted curve at half-maximal effect;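 as to activity change, negative = inhibition: rhodamine fluorescence freed from ubiquitin-rhodamine substrate followed over time; top concentration of the series differs between compounds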
Chain of Ubiquitin carboxyl-terminal hydrolase 1 (Homo sapiens) (O94782 whole entry, looked up): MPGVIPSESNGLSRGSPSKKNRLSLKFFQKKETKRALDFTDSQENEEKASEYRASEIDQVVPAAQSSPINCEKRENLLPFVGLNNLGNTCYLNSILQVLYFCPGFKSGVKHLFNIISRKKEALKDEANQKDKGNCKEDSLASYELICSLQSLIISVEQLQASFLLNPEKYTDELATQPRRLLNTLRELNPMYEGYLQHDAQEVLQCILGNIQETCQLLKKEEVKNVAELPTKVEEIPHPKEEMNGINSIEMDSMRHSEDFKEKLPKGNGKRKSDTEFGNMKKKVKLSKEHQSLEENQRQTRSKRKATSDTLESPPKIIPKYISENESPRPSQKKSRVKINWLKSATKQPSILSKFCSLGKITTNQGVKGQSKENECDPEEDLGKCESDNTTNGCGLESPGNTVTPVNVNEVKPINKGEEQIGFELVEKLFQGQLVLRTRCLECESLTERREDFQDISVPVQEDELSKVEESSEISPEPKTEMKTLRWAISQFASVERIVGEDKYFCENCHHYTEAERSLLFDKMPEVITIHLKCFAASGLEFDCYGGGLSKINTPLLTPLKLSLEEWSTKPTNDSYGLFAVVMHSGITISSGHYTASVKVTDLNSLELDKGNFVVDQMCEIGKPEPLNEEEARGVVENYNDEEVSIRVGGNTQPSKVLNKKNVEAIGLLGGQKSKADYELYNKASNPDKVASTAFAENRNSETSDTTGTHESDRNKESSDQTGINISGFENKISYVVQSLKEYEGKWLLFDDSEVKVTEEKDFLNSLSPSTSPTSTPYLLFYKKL
In short: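 USP1/UAF1 complex (1nM) preincubated with compound 15 min at room temperature, then Ub-Rho substrate (150nM final) added. Fluorescence read kinetically at 480/540 nm, 6 reads every 60 seconds. Buffer: 50mM HEPES pH 7.8, 0.5mM EDTA, 0.1 mg/ml BSA, 1mM TCEP, 0.01% Tween-20.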

[8] = Primary qHTS for small molecule stabilizers of the endoplasmic reticulum resident proteome: Secreted ER Calcium Modulated Protein (SERCaMP) assay (AID 1508630)
In short: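 The SH-SY5Y reporter protocol was run at 3 concentrations up to 38.3 uM (primary) or 11 concentrations (follow-up): 16 h compound, 100 nM thapsigargin for 4 h, then extracellular luciferase luminescence.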

[9] = biological target: Dual specificity protein kinase CLK4 (Homo sapiens) (UniProt Q9HAZ1); assay: qHTS Assay for Inhibitors of CDC-like Kinase 4 (ADP-Glo Assay) (AID 1771); also: nearly all actives have a fitted effect of over 70% in size; also: potency is read from the fitted curve at half-maximal effect
Chain of Dual specificity protein kinase CLK4 (Homo sapiens) (Q9HAZ1 whole entry, looked up): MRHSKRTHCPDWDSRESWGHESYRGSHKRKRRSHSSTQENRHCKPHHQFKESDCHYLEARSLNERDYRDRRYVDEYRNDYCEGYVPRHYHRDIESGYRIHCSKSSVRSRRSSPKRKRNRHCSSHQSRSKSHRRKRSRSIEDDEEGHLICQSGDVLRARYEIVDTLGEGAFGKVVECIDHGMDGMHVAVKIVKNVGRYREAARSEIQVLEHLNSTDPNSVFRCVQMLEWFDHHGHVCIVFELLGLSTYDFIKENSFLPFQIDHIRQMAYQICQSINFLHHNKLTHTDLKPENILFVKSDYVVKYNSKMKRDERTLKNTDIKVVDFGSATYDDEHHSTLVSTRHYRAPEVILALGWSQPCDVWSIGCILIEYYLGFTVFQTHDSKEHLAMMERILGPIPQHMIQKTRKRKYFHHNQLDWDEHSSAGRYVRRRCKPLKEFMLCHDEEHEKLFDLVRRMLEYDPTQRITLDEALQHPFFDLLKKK
In short: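 ADP production was read by ADP-Glo luminescence after residual ATP depletion, following 1 h room-temperature reaction of 25 nM Clk4, 1 uM ATP and 100 uM RS peptide with MgCl2, EGTA, DTT and Triton X-100.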

[10] = biological target: Dual specificity protein kinase CLK4 (Homo sapiens) (UniProt Q9HAZ1); assay: qHTS Assay for Inhibitors of CDC-like Kinase 4 (ADP-FP Assay) (AID 1795); also: nearly all actives have a fitted effect of over 60% in size
In short: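 Recombinant human Clk4 (6.25 nM) phosphorylated RS repeat peptide (100 uM) with 1 uM ATP in Tris pH 7.5/MgCl2/EGTA/DTT/Triton buffer for one hour. ADP was quantified by Transcreener competitive fluorescence polarization against an ADP calibration curve.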

[11] = biological target: Rap guanine nucleotide exchange factor 3 (Homo sapiens) (UniProt O95398); assay: Confirmatory qHTS for antagonist of cAMP-regulated guanine nucleotide exchange factor 3 (EPAC1) (AID 1645880); also: nearly all actives have a fitted effect of over 55% in size
Chain of Rap guanine nucleotide exchange factor 3 (Homo sapiens) (O95398 whole entry, looked up): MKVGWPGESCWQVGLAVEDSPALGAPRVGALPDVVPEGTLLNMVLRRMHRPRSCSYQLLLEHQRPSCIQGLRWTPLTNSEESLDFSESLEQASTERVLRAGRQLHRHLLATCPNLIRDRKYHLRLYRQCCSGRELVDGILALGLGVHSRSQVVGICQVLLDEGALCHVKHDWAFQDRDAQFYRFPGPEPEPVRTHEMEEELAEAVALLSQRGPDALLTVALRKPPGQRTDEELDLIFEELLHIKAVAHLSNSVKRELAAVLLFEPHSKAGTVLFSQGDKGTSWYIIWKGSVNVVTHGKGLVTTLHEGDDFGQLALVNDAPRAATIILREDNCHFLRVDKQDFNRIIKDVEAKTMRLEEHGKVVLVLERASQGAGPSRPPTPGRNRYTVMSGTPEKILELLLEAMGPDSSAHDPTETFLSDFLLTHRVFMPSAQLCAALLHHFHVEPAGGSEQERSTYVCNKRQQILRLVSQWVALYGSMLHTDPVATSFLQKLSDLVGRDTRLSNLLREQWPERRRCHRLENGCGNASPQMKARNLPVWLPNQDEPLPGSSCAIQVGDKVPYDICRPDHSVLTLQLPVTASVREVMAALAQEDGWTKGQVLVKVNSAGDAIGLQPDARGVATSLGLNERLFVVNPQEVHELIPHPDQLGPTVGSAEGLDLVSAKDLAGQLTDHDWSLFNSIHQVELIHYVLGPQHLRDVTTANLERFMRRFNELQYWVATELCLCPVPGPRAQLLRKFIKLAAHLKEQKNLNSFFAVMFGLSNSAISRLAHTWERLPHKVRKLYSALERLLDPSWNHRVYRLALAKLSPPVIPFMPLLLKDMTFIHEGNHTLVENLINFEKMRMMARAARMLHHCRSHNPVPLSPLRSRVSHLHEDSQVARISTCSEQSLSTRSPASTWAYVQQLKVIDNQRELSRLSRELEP
In short: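 Released BODIPY-GDP fluoresces less than Rap1-bound BODIPY-GDP; the signal is followed at 480/540 nm at 5-min intervals over 30 min, after 5 min at room temperature. Reactions contain 100 nM EPAC1, 250 nM RAP1B-BODIPY-GDP and 50 uM GDP; results are normalized to ATA and DMSO.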

[12] = biological target: Rap guanine nucleotide exchange factor 3 (Homo sapiens) (UniProt O95398); assay: Confirmatory qHTS for agonist of cAMP-regulated guanine nucleotide exchange factor 3 (EPAC1) (AID 1645881);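 also: EPAC1 catalysed release of BODIPY-GDP from Rap1B seen as fluorescence loss; nearly all actives have a fitted effect of over 75% in size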
[13] = biological target: Rap guanine nucleotide exchange factor 4 (Homo sapiens) (UniProt Q8WZA2); assay: Confirmatory qHTS for agonist of cAMP-regulated guanine nucleotide exchange factor 4 (EPAC2) (AID 1645884);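 also: nucleotide exchange releases bodipy-GDP from Rap1 and this lowers its fluorescence; nearly all actives have a fitted effect of over 65% in size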
Chain of Rap guanine nucleotide exchange factor 4 (Homo sapiens) (Q8WZA2 whole entry, looked up): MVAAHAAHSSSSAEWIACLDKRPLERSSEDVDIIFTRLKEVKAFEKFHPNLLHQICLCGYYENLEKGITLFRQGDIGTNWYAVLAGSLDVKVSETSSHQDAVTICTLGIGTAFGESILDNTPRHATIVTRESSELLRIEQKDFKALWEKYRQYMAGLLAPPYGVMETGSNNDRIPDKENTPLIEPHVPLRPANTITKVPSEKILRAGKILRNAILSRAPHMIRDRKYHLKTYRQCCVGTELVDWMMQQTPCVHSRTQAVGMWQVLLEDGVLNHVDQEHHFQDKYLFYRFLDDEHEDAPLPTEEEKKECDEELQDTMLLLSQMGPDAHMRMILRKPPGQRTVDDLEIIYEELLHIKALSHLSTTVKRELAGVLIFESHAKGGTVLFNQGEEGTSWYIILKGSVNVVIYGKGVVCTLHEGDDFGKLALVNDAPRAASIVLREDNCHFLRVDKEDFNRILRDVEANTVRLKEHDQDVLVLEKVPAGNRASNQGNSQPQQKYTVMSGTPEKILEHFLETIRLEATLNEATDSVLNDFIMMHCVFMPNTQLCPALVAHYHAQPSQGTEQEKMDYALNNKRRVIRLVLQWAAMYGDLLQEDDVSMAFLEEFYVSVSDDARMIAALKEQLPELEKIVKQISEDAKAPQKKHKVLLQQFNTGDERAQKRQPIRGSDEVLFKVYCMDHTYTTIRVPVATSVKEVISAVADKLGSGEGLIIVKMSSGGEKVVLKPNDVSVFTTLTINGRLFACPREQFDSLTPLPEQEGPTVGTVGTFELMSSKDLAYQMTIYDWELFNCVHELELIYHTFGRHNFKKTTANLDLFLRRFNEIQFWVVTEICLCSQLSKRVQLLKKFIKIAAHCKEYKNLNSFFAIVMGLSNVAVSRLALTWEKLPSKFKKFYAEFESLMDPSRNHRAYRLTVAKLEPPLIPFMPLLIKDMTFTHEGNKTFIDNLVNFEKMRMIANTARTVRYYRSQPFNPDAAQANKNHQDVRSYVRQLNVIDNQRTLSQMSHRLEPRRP

[14] = biological target: Rap guanine nucleotide exchange factor 4 (Homo sapiens) (UniProt Q8WZA2); assay: Confirmatory qHTS for antagonist of cAMP-regulated guanine nucleotide exchange factor 4 (EPAC2) (AID 1645885); also: nearly all actives have a fitted effect of over 25% in size
[15] = biological target: Cytochrome P450 3A4 (Homo sapiens) (UniProt P08684); assay: qHTS Assay for Activators of Cytochrome P450 3A4 (AID 885); also: nearly all actives have a fitted effect of over 65% in size; also: potency is read from the fitted curve at half-maximal effect
Chain of Cytochrome P450 3A4 (Homo sapiens) (P08684 whole entry, looked up): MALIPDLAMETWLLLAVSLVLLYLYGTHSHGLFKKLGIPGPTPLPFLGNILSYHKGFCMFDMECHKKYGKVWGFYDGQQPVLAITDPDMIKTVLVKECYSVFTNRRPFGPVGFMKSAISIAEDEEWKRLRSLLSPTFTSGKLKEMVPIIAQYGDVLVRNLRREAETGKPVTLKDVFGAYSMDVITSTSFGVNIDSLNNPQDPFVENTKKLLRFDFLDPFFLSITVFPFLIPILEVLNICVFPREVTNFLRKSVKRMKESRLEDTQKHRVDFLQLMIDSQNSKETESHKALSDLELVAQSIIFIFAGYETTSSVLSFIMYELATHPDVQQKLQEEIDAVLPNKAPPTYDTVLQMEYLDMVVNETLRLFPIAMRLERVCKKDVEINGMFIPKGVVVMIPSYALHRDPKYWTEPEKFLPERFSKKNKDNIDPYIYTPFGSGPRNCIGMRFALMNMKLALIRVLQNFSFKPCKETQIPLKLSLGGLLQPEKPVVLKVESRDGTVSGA
In short: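 Activators are scored by enhanced luminescence from CYP3A4 conversion of luciferin-PPXE (25uM, equal to KM) to luciferin, after 60 min at RT with an NADPH-regenerating system.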

[16] = biological target: Lysosomal acid glucosylceramidase (Homo sapiens) (UniProt P04062); assay: Glucocerebrosidase-p2 (AID 348; in the data active = potency below about 10 µM; also: potency is read from the fitted curve at half-maximal effect); details: purified GBA, blue fluorogenic substrate, 40 min
Chain of Lysosomal acid glucosylceramidase (Homo sapiens) (P04062 whole entry, looked up): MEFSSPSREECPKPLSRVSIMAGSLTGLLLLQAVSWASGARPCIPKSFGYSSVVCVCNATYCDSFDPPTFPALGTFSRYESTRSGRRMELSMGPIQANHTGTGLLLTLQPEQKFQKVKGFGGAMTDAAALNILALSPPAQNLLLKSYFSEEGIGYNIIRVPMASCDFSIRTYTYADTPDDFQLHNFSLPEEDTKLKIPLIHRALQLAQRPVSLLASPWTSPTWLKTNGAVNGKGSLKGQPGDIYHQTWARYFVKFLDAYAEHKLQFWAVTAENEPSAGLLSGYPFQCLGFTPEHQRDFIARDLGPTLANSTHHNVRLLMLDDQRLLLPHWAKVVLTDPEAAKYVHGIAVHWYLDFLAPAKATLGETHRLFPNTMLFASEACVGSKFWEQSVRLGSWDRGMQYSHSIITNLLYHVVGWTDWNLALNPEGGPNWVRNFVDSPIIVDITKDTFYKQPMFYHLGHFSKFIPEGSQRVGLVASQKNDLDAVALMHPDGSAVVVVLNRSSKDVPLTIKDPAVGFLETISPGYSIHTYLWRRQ
In short: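 Normal human glucocerebrosidase (0.2 nM) with blue fluorogenic substrate (80 uM final) in citrate/phosphate pH 5.9 with 10mM sodium taurocholate, 0.01% tween-20; 40 min RT, NaOH/glycine stop; fluorescence Ex 365/Em 440; AC50 from a titration from 0.6 nM upwards.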

[17] = AP1 Signaling Pathway (AID 357; active = well fitted curve in either direction with a large enough effect, not every such curve was filed as active;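 also: ME-180 reporter cells stimulated with EGF at its EC50 level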); details: ME-180 AP-1-bla reporter, EGF-induced, beta-lactamase ratio, 5 h; at 7.69 µM (top of the series) unless noted
In short: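 Modulation of EGF-driven AP-1 transcription was assessed with a beta-lactamase reporter in ME-180 cells. Compound and EC50 EGF were co-incubated 5 hours at 37 °C before 2.5-hour CCF4 loading at room temperature and dual-emission reading.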

[18] = NFAT Signaling Pathway (AID 444; active = well fitted curve in either direction with a large enough effect, not every such curve was filed as active;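 also: carbachol stimulus at about its EC50 of 1 µM final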); details: Jurkat NFAT-bla M1, carbachol, beta-lactamase ratio, 5 h; at 7.69 µM (top of the series) unless noted
In short: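 Jurkat cells with NFAT-driven β-lactamase reporter and co-expressed M1 receptor, stimulated with carbachol (final 1 uM, ~EC50), compound titration, 5 h at 37 °C. CCF4 loaded 1 h at RT; 460/530 nm ratio gave %activity and AC50.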

[19] = Stat Signaling Pathway (AID 446; active = well fitted curve in either direction with a large enough effect, not every such curve was filed as active;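 also: ME-180 cervical cancer cells given 40 pM IL-6 alongside compound; SIE-controlled beta-lactamase reporter measured as 460/530 nm FRET emission ratio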); details: ME-180 (cervical carcinoma) SIE beta-lactamase reporter, IL-6 stimulated, 5 h; at 7.69 µM (top of the series) unless noted
In short: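 Emission at 460 and 530 nm (excitation 405 nm) reports SIE-controlled beta-lactamase in ME-180 cells. Cells received compound with 40 pM IL-6 for 5 hrs at 37 C; data scaled between 300 pM IL-6 and 125 nM JAK-inhibitor controls.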

[20] = biological target: Dual specificity protein kinase CLK4 (Homo sapiens) (UniProt Q9HAZ1); assay: qHTS Assay for Inhibitors of CDC-like Kinase 4 (Kinase-Glo Assay) (AID 1770); also: nearly all actives have a fitted effect of over 65% in size
In short: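 Recombinant human Clk4 (25 nM) phosphorylated RS repeat peptide (100 uM) with 1 uM ATP in Tris pH 7.5/MgCl2/EGTA/DTT/Triton buffer for 4.5 h at room temperature. Residual ATP was quantified by Kinase-Glo luciferase luminescence.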

[21] = measured here: cell count channel max response
[22] = measured here: lipid channel max response

Q: With `CCCCCCCCCCCCCC(=O)O[C@H](CC(=O)O)C[N+](C)(C)C` as the compound, how does the Potency [1] read?
A: Its Potency is “inactive”.

Q: And the Potency [2]?
A: Its Potency is > 46 µM (inactive).

Q: What about the Potency [3] of the same compound?
A: Its Potency is > 46 µM (inactive).

Q: And the Potency [4]?
A: Its Potency is “inactive”.

Q: And the Potency [5]?
A: The Potency was “inactive”.

Q: And the activity change, negative = inhibition [6]?
A: Its activity change, negative = inhibition is 3.49% (inactive).

Q: What about the max response [6, 21] of the same compound?
A: Its max response is -5.36%.

Q: And the max response [6, 22]?
A: The max response was -2.97%.

Q: And the Potency [7]?
A: The Potency was 79.4 µM (active).

Q: What about the outcome [8] of the same compound?
A: Its outcome is “inactive”.

Q: Which results are given for `COc1ccc2[nH]cc(CCNc3nc(-c4cccc(C#N)c4)nc4ccccc34)c2c1`?
A: Potency [2]: > 46 µM (inactive); Potency [3]: > 46 µM (inactive); Potency [4]: inactive; Potency [5]: inactive; Potency [9]: 28.2 µM (active); Potency [10]: inactive; Potency [7]: inactive; outcome [8]: inactive; Potency [11]: inactive; Potency [12]: inactive; Potency [13]: inactive; Potency [14]: inactive

Q: Which Potency [15] does the source give for `Cc1cc(OC(=O)c2c(C)cc(O)cc2O)cc(O)c1C(=O)O` here?
A: The Potency was “inactive”.

Q: What about the activity change, negative = inhibition [6] of the same compound?
A: Its activity change, negative = inhibition is 8.43% (inactive).

Q: What about the max response [6, 21] of the same compound?
A: Its max response is 13%.

Q: And the max response [6, 22]?
A: Its max response is 23.1%.

Q: What about the Potency [7] of the same compound?
A: Its Potency is “inactive”.

Q: What about the outcome [8] of the same compound?
A: The outcome was “inactive”.

Q: For `Cn1cccc1C(=O)N1CCC2(CCCN(c3cccc(-c4ccccc4)c3)C2)CC1`, which Potency [16] is on record?
A: The Potency was > 11.4 µM (inactive).

Q: What about the activity change, negative = inhibition [17] of the same compound?
A: The activity change, negative = inhibition was 7.29% (inactive).

Q: What about the Potency [1] of the same compound?
A: Its Potency is 15.8 µM (active).

Q: What about the activity change, negative = inhibition [18] of the same compound?
A: The activity change, negative = inhibition was -13.3% (inactive).

Q: And the activity, negative = inhibition [19]?
A: The activity, negative = inhibition was 2.34% (inactive).

Q: And the Potency [3]?
A: The Potency was > 46 µM (inactive).

Q: What about the outcome [8] of the same compound?
A: Its outcome is “inactive”.

Q: And the Potency [11]?
A: The Potency was “inactive”.

Q: And the Potency [12]?
A: The Potency was “inactive”.

Q: And the Potency [13]?
A: Its Potency is “inactive”.

Q: What about the Potency [14] of the same compound?
A: The Potency was “inactive”.

Q: What does the source list for `O=C(c1cnccn1)N1CCC2(CC1)CN(c1ccccn1)C2`?
A: Potency [1]: inactive; activity change, negative = inhibition [18]: -1.72% (inactive); activity, negative = inhibition [19]: 22.6% (inactive); Potency [3]: > 46 µM (inactive); Potency [4]: inactive; Potency [5]: inactive; Potency [15]: 3.98 µM (active); activity change, negative = inhibition [6]: 2.3% (inactive); max response [6, 21]: -1.81%; max response [6, 22]: -0.0464%; outcome [8]: inactive

Q: What does the source list for `COc1ccc(CNc2ncncc2-c2ccccc2C)c(OC)c1`?
A: Potency [16]: > 11.4 µM (inactive); Potency [1]: 10 µM (active); activity change, negative = inhibition [18]: 5.66% (inactive); activity, negative = inhibition [19]: -4.15% (inactive); Potency [3]: > 46 µM (inactive); Potency [4]: inactive; Potency [5]: inactive; Potency [15]: inactive; Potency [20]: inactive; Potency [9]: inactive; Potency [10]: inactive; Potency [7]: inactive; outcome [8]: inactive; Potency [11]: inactive; Potency [12]: inactive; Potency [13]: inactive

Q: Which Potency [16] does the source give for `COc1ccc(C(=O)N2CCC3(CC2)CN(c2cccc(-c4ccccc4)c2)C3)cc1` here?
A: The Potency was > 11.4 µM (inactive).

Q: And the activity change, negative = inhibition [17]?
A: Its activity change, negative = inhibition is -18.9% (inactive).

Q: What about the activity, negative = inhibition [19] of the same compound?
A: Its activity, negative = inhibition is -19.1% (inactive).

Q: What about the Potency [3] of the same compound?
A: The Potency was > 46 µM (inactive).

Q: And the Potency [5]?
A: The Potency was “inactive”.

Q: And the outcome [8]?
A: Its outcome is “inactive”.

Q: What about the Potency [11] of the same compound?
A: The Potency was “inactive”.

Q: And the Potency [12]?
A: Its Potency is “inactive”.

Q: What about the Potency [13] of the same compound?
A: The Potency was “inactive”.

Q: What about the Potency [14] of the same compound?
A: The Potency was “inactive”.

Q: Which Potency [1] does the source give for `N[C@H](C(=O)O)c1ccc(O)c(C(=O)O)c1` here?
A: The Potency was “inactive”.

Q: What about the Potency [2] of the same compound?
A: The Potency was > 46 µM (inactive).

Q: What about the Potency [4] of the same compound?
A: The Potency was “inactive”.

Q: What about the Potency [5] of the same compound?
A: The Potency was “inactive”.

Q: And the activity change, negative = inhibition [6]?
A: Its activity change, negative = inhibition is 1.32% (inactive).

Q: What about the max response [6, 21] of the same compound?
A: Its max response is 18.1%.

Q: And the max response [6, 22]?
A: Its max response is 22.5%.

Q: What about the Potency [7] of the same compound?
A: The Potency was “inactive”.

Q: And the outcome [8]?
A: Its outcome is “inactive”.
